Assay outcomes from PubChem BioAssay.
p53ts 39C kill: cytotoxicity in p53ts cells at nonpermissive temperature | H1299-p53A138V viability at 39C, ATP luminescence, 24 h | Potency, µM (doses to about 46.1 µM), for inactives: top-dose activity change, negative = cell killing, actives largely listed as cytotoxic | actives 1.5% (n = 130,000); note: % is set by controls: 0 for no effect and ±100 for the full control effect; nearly all actives have a fitted effect of over 55% in size
CRE-bla Fsk: alters forskolin-stimulated CRE reporter signaling in CHO cells | CHO CRE-bla reporter (cAMP response element driving beta-lactamase), forskolin EC10, beta-lactamase ratio | Potency, µM (highest dose often 38.2 µM), for inactives: at the highest dose activity change, negative = inhibition, actives largely listed as activators | actives 2.5% (n = 71,000); active = well fitted activation curve with a large enough effect in the signal ratio, with a control signal flat, not every such curve was filed as active; inconclusive = small, poorly fitted or top-dose-only effect, or effect the other way, or a change in a side signal; the % refers to the signal ratio; note: % of control where 0% means no effect
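Reporter-gene assay: CHO cells with beta-lactamase behind cAMP responsive elements, co-treated with compound and EC10 NKH 477 for 3 hours at 37 degrees Celsius. Activity came from the 460/530 nm CCF4 emission ratio.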
p53ts 32C kill: kills p53ts cells at the permissive temperature | actives 0.93% (n = 130,000) | H1299-p53A138V at 32C, ATP luminescence viability, 24 h | AID 924 | Potency, µM (highest dose often 46.1 µM), inactives show at the top dose activity change, negative = cytotoxicity, usual class: cytotoxic;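 note: 0% = DMSO and -100% = full killing by reference compound; nearly all actives have a fitted effect of over 55% in size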
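Viability by ATPlite luminescence after 24 h compound treatment (up to 46 uM) at the permissive 32C. Cells are H1299 carrying p53 A138V. Scale runs from DMSO basal to 100 uM tamoxifen as full kill; AC50 from Hill fits.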
Peg3 imprint: induces erasure of genomic imprints in mouse ES cells; mouse ES Peg3-LacZ reporter, beta-gal luminescence, 40 h; Potency, µM (highest dose often 60.7 µM), without a hit: at the top dose activity change, positive = activation, usual class: activators; actives 0.02% (n = 110,000)
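Readout: BetaGlo luminescence (5 min, room temp) for LacZ from the normally silent maternal Peg3 allele in female Peg3LacZ-Neo ES cells. Cells 300/well, 40 h, 37C, 5% CO2. Data normalized per plate to negative controls.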
IkB sig inh: inhibitors of IkB signaling in ABC-DLBCL cells | ABC-DLBCL IkBa-CBG/CBR dual luciferase ratio, 4 h; response scale: scaled: untreated 0%, proteasome inhibitor 100% | Potency, µM (doses to about 57.1 µM), without a hit: at the top dose IkBa stabilization activation | actives 0.04% (n = 110,000) | AID 445; active = well fitted curve in the direction sought with a large enough effect in the signal ratio, not every such curve was filed as active; inconclusive = small, poorly fitted or top-dose-only effect, or a change in a side signal; the % refers to the signal ratio;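 note: the direction sought is a rising ratio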
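In this assay, an IκBα–CBG68 fusion accumulates when IKK-driven degradation is blocked; native CBR normalizes for cell number. OCI-Ly3 cells were treated 4 h with compound and doxycycline, then green and red light read after Chroma-Glo addition.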
The depositor's hits bear a star; u = inconclusive; x = not tested or not shown; ! = not confirmed by another sample; [ ] = dose if it differs, or a comment. The list is not random: actives were taken first. Their share in the collection is about 3%. Unless noted, calls come from the whole dose curve; as a rule, active = well fitted curve in the direction sought with a large enough effect; inconclusive = small, poorly fitted or top-dose-only effect, or another doubt; inactive = no such curve, though single readings can be large; an effect the other way counts as inactive or inconclusive. Potency is the fitted concentration of half-maximal effect.

SMILES | p53ts 39C kill | CRE-bla Fsk | p53ts 32C kill | Peg3 imprint | IkB sig inh
CCCCCCCCCCCCCC(=O)O[C@H]1[C@@H](C)[C@@]2(O)[C@@H](C=C(CO)C[C@]3(O)C(=O)C(C)=C[C@@H]23)C2C(C)(C)[C@]21OC(C)=O (stereo partly specified) | 16µM* | 0% | u | x | u
Cc1cc[c]([Sb]2[O]C([C@H](O)[C@H](O)C(=O)O)[C@@H](CO)[O]2)cc1 (stereo partly specified) | x | x | x | -2%[10.9 µM] | x
CC1CC[C@@]2(OC1)OC1C(O)C3C4CC[C@H]5CC(O[C@@H]6O[C@@H](CO)[C@H](OC7OC(CO)C(O)C(OC8OCC(O)C(O)[C@H]8O)[C@@H]7O[C@@H]7OC(CO)[C@H](O)[C@@H](O[C@@H]8OC(CO)C(O)C(O)C8O)C7O)C(O)C6O)C(O)C[C@]5(C)C4CC[C@]3(C)C1C2C (stereo partly specified) | 6.3µM* | x | 6.3µM* | -37% | x
CN1CCN(C(=O)COc2ccc3ccccc3c2Br)CC1 | -4% | 2.5µM* | 41% | -6% | -3%
O=C(O)[C@@H]1[C@H](C(=O)O)[C@]2(Cl)C(Cl)=C(Cl)[C@@]1(Cl)C2(Cl)Cl | 1µM* | 9%[7.6 µM] | u | 2%[10.9 µM] | 3.2µM*
O=C(COC(=O)c1cccc(NC(=O)c2ccc(Br)cc2)c1)c1ccc(Br)cc1 | u | x | -24% | u | u
[O]=[Cr](=[O])([OH])[O][Cr](=[O])(=[O])[OH] | 10µM* | u | -5%[1.84 µM] | -18% | 6%
Cc1cccn2c(=O)cc(COc3cccc(NC(=O)COc4ccc(F)cc4)c3)nc12 | 7.9µM* | x | u | -6%[10.9 µM] | u
CCCCCCC(C)(C)c1ccc([C@@H]2C[C@H](O)CC[C@@H]2CCCO)c(O)c1 | 6.3µM* | u | 13µM* | -24% | u
c1cc(OCC2CO2)cc(OCC2CO2)c1 (stereo unspecified) | 25µM* | -4% | -4%[1.84 µM] | 3% | u
Cc1ccc(-n2nc3ccc(NC(=O)COc4ccccc4C)cc3n2)cc1 | 17% | x | -17% | 19%[10.9 µM] | -5%
O=S1OCC2C(CO1)C1(Cl)C(Cl)=C(Cl)C2(Cl)C1(Cl)Cl (stereo unspecified) | -6% | u | 20% | -9% | 3%
C[C@]1(C(=O)O)[C@@H]2CC[C@@H](O2)[C@@]1(C)C(=O)O | 66% | u | 171% | x | u
COc1cc2c(cc1OC)-c1c(O)c(OC)cc3c1[C@@H](C2)N(C)CC3 | x | u | x | x | 1%[11.4 µM]
CCOC(=O)c1ncc2[nH]c3ccc(OCc4ccccc4)cc3c2c1COC | x | x | x | -34% | x
COc1cc(-c2ccc(N)c(OC)c2)ccc1N | 0% | u | 1%[1.84 µM] | -3% | -1%
CC[C@H](CO)NC(=O)[C@@H]1C=C2c3cccc4[nH]cc(c34)C[C@@H]2N(C)C1 | 4% | -10% | -6% | x | 2%
CC(=O)C1=C(O)C2C3c4c[nH]c5cccc(c45)CC3C(C)(C)N2C1=O (stereo unspecified) | -6% | x | -5% | 20% | x
CCOC(=O)c1c(N)n(Cc2ccco2)c2nc3ccccc3nc12 | 6% | u | 5% | -19% | u
COc1cc2c(cc1OC)-c1c(O)c(OC)cc3c1[C@H](C2)N(C)CC3 | u | x | 32µM* | -13% | x
CC(C)OC(=O)c1c(N)n(CC2CCCO2)c2nc3ccccc3nc12 (stereo unspecified) | 5% | 10µM* | 4% | -21% | -1%
CNCCc1ccc(O)c(O)c1 | 20µM* | -6% | u | -44% | 0%
CC[C@]1(OC(=O)CN)C(=O)OCc2c1cc1n(c2=O)Cc2cc3ccccc3nc2-1 | -22%[9.22 µM] | 0.1µM* | -4%[9.22 µM] | -35%[10.9 µM] | u
Cc1cc(Cl)ccc1OCC(=O)N1CCN(C)CC1 | 9% | 2% | -3% | -10% | 3%
CC(=O)C1=C(O)[C@@H]2[C@@H]3c4c[nH]c5cccc(c45)C[C@@H]3C(C)(C)N2C1=O | -5% | 1.3µM* | 3% | -8% | 1%
SMILES | p53ts 39C kill | CRE-bla Fsk | p53ts 32C kill | Peg3 imprint | IkB sig inh
COc1cc(-c2ccc(=O)[nH]n2)ccc1OC(F)F | u | 16µM*! | -9% | -6% | 0%
COCCOC(=O)c1c(N)n(Cc2ccccc2)c2nc3ccccc3nc12 | -12% | 16µM* | 7% | -8% | -1%
CCc1c(C(=O)OC)ncc2[nH]c3cc(OC)c(OC)cc3c12 | -10% | 2.5µM* | 10% | -20% | -7%
CC(=O)OC1C[C@H](O[C@@H]2C(O)C[C@H](O[C@@H]3C(O)C[C@@H](OC4CC[C@]5(C)C(CCC6C5CC(O)[C@@]5(C)C(C7=CC(=O)OC7)CC[C@@]65O)C4)OC3C)OC2C)O[C@H](C)[C@H]1O[C@H]1OC(CO)C(O)C(O)C1O (stereo partly specified) | u | x | -28% | 1% | x
COC[C@@H]1OC(=O)c2coc3c2[C@]1(C)C1=C(C3=O)[C@H]2CCC(=O)[C@]2(C)C[C@@H]1OC(C)=O | x | -22% | x | x | u
O=C(O)C[SH+]CC(=O)O.O=C(O)C[SH+]CC(=O)O.[Cu] | x | x | x | -10%[10.9 µM] | x
CC1CC[C@@]2(OC1)O[C@@H]1[C@@H](O)[C@H]3C4CC[C@H]5C[C@@H](O[C@@H]6O[C@H](CO)[C@H](O[C@@H]7O[C@H](CO)[C@@H](O)[C@H](O[C@@H]8OC[C@@H](O)[C@H](O)[C@H]8O)[C@H]7O[C@@H]7O[C@H](CO)[C@@H](O)[C@H](O[C@@H]8O[C@H](CO)[C@@H](O)[C@H](O)[C@H]8O)[C@H]7O)[C@H](O)[C@H]6O)[C@H](O)C[C@]5(C)C4CC[C@]3(C)[C@H]1[C@@H]2C (stereo partly specified) | 13µM* | x | 13µM* | -22% | x
CO[C@@H]([CH2][Hg])CN1C(=O)c2ccccc2S1(=O)=O.Cn1c(=O)c2nc[nH]c2n(C)c1=O | 8%[9.22 µM] | 3%[7.6 µM] | 12%[9.22 µM] | -18%[10.9 µM] | 6%[11.4 µM]
Cc1ccc(C(=O)COC(=O)c2cccc(NC(=O)c3ccc(Br)cc3)c2)cc1 | 7.9µM* | x | u | -16%[10.9 µM] | u
C=C[C@@H]1CN2CC[C@H]1CC2[C@H](O)c1ccnc2ccccc12 (stereo partly specified) | x | x | x | 7%[10.9 µM] | x
CC[C@@H]1CN2CCc3cc(OC)c(OC)cc3[C@H]2C[C@@H]1C[C@@H]1NCCc2cc(OC)c(OC)cc21 | u | u | 10% | x | u
Oc1ccc([C@H](O)C2CCCCN2)cc1O (stereo partly specified) | x | x | x | -10%[10.9 µM] | x
